Where a name gives a salt, the structure may show the parent alone.
Each compound was assayed against IKZF1 (dCK*-IKZF1 fusion in HEK293FT) (UniProt Q13422) (assay: inhibition of IKZF1 HTRF signal (DMSO = 0%, pomalidomide 10 uM = 100%); higher = lower IKZF1 protein level). Conditions: compound concentration: 5 uM, overnight (~20 h).
Sequence of IKZF1 (dCK*-IKZF1 fusion in HEK293FT) (Q13422 whole entry, looked up, the tested form may be a part): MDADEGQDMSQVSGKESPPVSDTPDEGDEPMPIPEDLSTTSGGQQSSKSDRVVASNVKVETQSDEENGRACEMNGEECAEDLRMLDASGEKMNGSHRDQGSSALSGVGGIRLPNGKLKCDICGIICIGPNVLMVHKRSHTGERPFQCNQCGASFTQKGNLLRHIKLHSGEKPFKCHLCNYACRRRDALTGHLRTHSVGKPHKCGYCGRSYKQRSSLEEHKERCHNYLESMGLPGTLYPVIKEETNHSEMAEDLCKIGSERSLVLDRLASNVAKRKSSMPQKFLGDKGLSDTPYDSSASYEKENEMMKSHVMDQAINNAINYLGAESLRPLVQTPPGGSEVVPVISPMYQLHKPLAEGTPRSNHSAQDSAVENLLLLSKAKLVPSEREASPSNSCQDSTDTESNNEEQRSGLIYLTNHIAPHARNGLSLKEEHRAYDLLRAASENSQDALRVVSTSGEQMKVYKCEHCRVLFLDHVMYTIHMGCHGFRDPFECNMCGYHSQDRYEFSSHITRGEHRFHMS
In short: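 Percent inhibition of IKZF1 signal was calculated per plate with vehicle and a reference degrader as anchors. The anchors were 0% for vehicle and 100% for the degrader, applied to background-subtracted 665/620 nm time-resolved FRET ratios from a commercial HTRF total-IKZF1 kit. Signal came from HEK293FT cells stably expressing an IKZF1 fusion, treated overnight at 37 °C with 5 μM compound in single wells of 384-well plates.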
In the case of CC1=C(/C=C/C(C)=C/C=C/C(C)=C/C(=O)Nc2ccc(O)cc2)C(C)(C)CCC1 [Fenretinide], the “inhibition of IKZF1 HTRF signal” value is reported as -30.4%. With C/C(=C\c1csc(C)n1)[C@@H]1C[C@@H]2O[C@]2(C)CCC[C@H](C)[C@H](O)[C@@H](C)C(=O)C(C)(C)[C@@H](O)CC(=O)N1 [Ixabepilone] the “inhibition of IKZF1 HTRF signal” value was -13.2%. In the case of Cc1nnsc1C(=O)Nc1ccc(-n2nc(C(F)(F)F)cc2C(F)(F)F)cc1, the “inhibition of IKZF1 HTRF signal” value is reported as -28.9%. In the case of Clc1ccccc1C(c1ccccc1)(c1ccccc1)n1ccnc1, the “inhibition of IKZF1 HTRF signal” value is reported as -36.9%. C[C@@H]1CC(=O)c2c(ccc3c2C(=O)c2cccc(O)c2C3=O)C1 [ochromycinone] was tested, and the “inhibition of IKZF1 HTRF signal” value was 14.5%.

What follows are compounds tested on HEK293FT dCK*-only (assay: relative growth in counter assay (no AraC = 100%, AraC + DMSO = 0%); higher = more growth rescue independent of IKZF1). Conditions: compound concentration: 5 uM; AraC concentration: 0.3 uM; overnight pretreatment + 4 days AraC.
In short: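 Nuclei were counted by imaging after Hoechst 33342 staining on day 5, in HEK293FT cells (300/well, 384-well) expressing only an engineered kinase construct. Compound at 5 μM went in 2 h after seeding, followed after overnight at 37 °C by a nucleoside suicide substrate at 0.3 μM plus medium for 4 days. Per plate, wells lacking suicide substrate defined 100% and those with substrate plus vehicle defined 0%.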
In the case of CC1=C(C(=O)OC(C)C)C(c2cccc([N+](=O)[O-])c2)C(C(=O)OC2CN(C(c3ccccc3)c3ccccc3)C2)=C(N)N1 (centres undefined) [Azelnidipine], the “relative growth in counter assay” value is reported as 12.8%. For Cc1cc(C2CCCCC2)n(O)c(=O)c1, the “relative growth in counter assay” value was -24.9%. Cc1cccc(C)c1NC(=O)CN1CCN(CCCC(c2ccc(F)cc2)c2ccc(F)cc2)CC1 [lidoflazine] was tested, and the “relative growth in counter assay” value was 35.6%. In the case of O=C(O)C(O)Cc1ccc(O)c(O)c1 (centres undefined) [Sodium Danshensu], the “relative growth in counter assay” value is reported as 0.01%. For CCN(CC)CCCN(c1ccccc1)C1Cc2ccccc2C1 [aprindine], the “relative growth in counter assay” value was 4.05%. For CN[C@H]1CC[C@@H](c2ccc(Cl)c(Cl)c2)c2ccccc21, the “relative growth in counter assay” value was 0.69%. In the case of O=C(Nc1ccc(C(O)(C(F)(F)F)C(F)(F)F)cc1)c1ccc(C(F)(F)F)cc1, the “relative growth in counter assay” value is reported as 49.3%. For CCc1nc(N)nc(N)c1-c1ccc(Cl)cc1 [Pyrimethamine], the “relative growth in counter assay” value was 3.76%. In the case of CN(C)CCN1C(=O)c2cccc3cc(N)cc(c23)C1=O [Amonafide], the “relative growth in counter assay” value is reported as -32.4%. In the case of CO/N=C1\C[C@]2(C[C@@H]3C[C@@H](C/C=C(\C)C[C@@H](C)/C=C/C=C4\CO[C@@H]5[C@H](O)C(C)=C[C@@H](C(=O)O3)[C@]45O)O2)O[C@H](/C(C)=C/C(C)C)[C@H]1C, the “relative growth in counter assay” value is reported as -0.37%. For CCCS(=O)c1ccc2nc(NC(=O)OC)[nH]c2c1 (centres undefined) [Albendazole Oxide (Ricobendazole)], the “relative growth in counter assay” value was -7.11%. With COc1cccc2c(O)c3c(O)c4c(c(O)c3c(O)c12)=C(O[C@H]1C[C@H](N)[C@H](O)[C@H](C)O1)C[C@](O)(C(C)=O)C=4 [Daunorubicin HCl] the “relative growth in counter assay” value was -34.8%. With NC(=O)c1ccc[n+]([C@@H]2O[C@H](COP(=O)(O)OP(=O)(O)OC[C@H]3O[C@@H](n4cnc5c(N)ncnc54)[C@H](O)[C@@H]3O)[C@@H](O)[C@H]2O)c1 the “relative growth in counter assay” value was 5.09%. For O=C1Nc2c(ccc(Cl)c2Cl)C1=NO, the “relative growth in counter assay” value was -8.31%. In the case of CC(C)CCN1c2nc(Nc3cc(F)c(O)c(F)c3)ncc2N(C)C(=O)C1C (centres undefined), the “relative growth in counter assay” value is reported as -32.3%. For Nc1c2ccccc2nc2ccccc12, the “relative growth in counter assay” value was -34.8%. NS(=O)(=O)c1ccc(S(=O)(=O)Nc2cccc3c(Cl)c[nH]c23)cc1 [Indisulam] was tested, and the “relative growth in counter assay” value was -24.4%. For C=CCc1ccc(O)c(-c2cc(CC=C)ccc2O)c1 [Magnolol], the “relative growth in counter assay” value was -9.5%. With CCc1ccc(OCc2ccccc2C(=O)Nc2ccc3nc(C)cc(N)c3c2)cc1 the “relative growth in counter assay” value was -34.6%. Cc1cc(C)nc(NS(=O)(=O)c2ccc(N)cc2)n1 was tested, and the “relative growth in counter assay” value was 2.2%. With CN1CCC[C@@H]1CCO[C@](C)(c1ccccc1)c1ccc(Cl)cc1 the “relative growth in counter assay” value was 6.03%. With OC1=C(C[C@]([C@](CO)=O)(O)C[C@@H]4O[C@@]5([H])C[C@H](N)[C@H](O)[C@H](C)O5)C4=C(O)C3=C1C(C2=CC=CC(OC)=C2C3=O)=O [doxorubicin] the “relative growth in counter assay” value was -35.2%. With CC(CCc1ccc(O)cc1)NCCc1ccc(O)c(O)c1 (centres undefined) [Dobutamine HCl] the “relative growth in counter assay” value was -5.22%. Cc1nc(Nc2ncc(C(=O)Nc3c(C)cccc3Cl)s2)cc(N2CCN(CCO)CC2)n1 [Dasatinib] was tested, and the “relative growth in counter assay” value was -29%. CNC(=O)c1cccc(-c2ccc3c(N4CCOC[C@@H]4C)nc(N4CCOC[C@@H]4C)nc3n2)c1 [Vistusertib (AZD2014)] was tested, and the “relative growth in counter assay” value was -33%. In the case of CN1CCC[C@@H]1CCO[C@](C)(c1ccccc1)c1ccc(Cl)cc1 [Clemastine Fumarate], the “relative growth in counter assay” value is reported as 4.09%. In the case of O=C(c1cccc(Cl)c1F)N1CCN(Cc2cccc(Nc3nccs3)n2)CC1, the “relative growth in counter assay” value is reported as -32.1%. COc1cc2ncnc(Nc3ccc(F)c(Cl)c3)c2cc1OCCCCCOCCOCCC(=O)N[C@H](C(=O)N1C[C@H](O)C[C@H]1C(=O)NCc1ccc(-c2scnc2C)cc1)C(C)(C)C [Gefitinib-based PROTAC 3] was tested, and the “relative growth in counter assay” value was 41.4%. COC(=O)Nc1nc2ccc(Sc3ccccc3)cc2[nH]1 was tested, and the “relative growth in counter assay” value was -32.4%. In the case of CSc1nc2cc(Cl)c(Oc3cccc(Cl)c3Cl)cc2[nH]1, the “relative growth in counter assay” value is reported as 2.75%. In the case of CC(=O)Oc1ccccc1C(=O)Nc1ncc([N+](=O)[O-])s1 [Nitazoxanide], the “relative growth in counter assay” value is reported as -4.25%. With Cc1cc(Nc2ncc(Cl)c(Nc3ccccc3S(=O)(=O)C(C)C)n2)c(OC(C)C)cc1C1CCN(CCOCCOCCNC(=O)CNc2cccc3c2C(=O)N(C2CCC(=O)NC2=O)C3=O)CC1 (centres undefined) the “relative growth in counter assay” value was 9.17%. O=C1CN(/N=C/c2ccc(-c3ccc([N+](=O)[O-])cc3)o2)C(=O)N1 [dantrolene] was tested, and the “relative growth in counter assay” value was -3.99%. For C=CC[C@@H]1/C=C(\C)C[C@H](C)C[C@H](OC)[C@H]2O[C@@](O)(C(=O)C(=O)N3CCCC[C@H]3C(=O)O[C@H](/C(C)=C/[C@@H]3CC[C@@H](O)[C@H](OC)C3)[C@H](C)[C@@H](O)CC1=O)[C@H](C)C[C@@H]2OC [Tacrolimus], the “relative growth in counter assay” value was 18.6%. For CC1=C(/C=C/C(C)=C/C=C/C(C)=C/C(=O)Nc2ccc(O)cc2)C(C)(C)CCC1 [Fenretinide], the “relative growth in counter assay” value was -13.7%. With C/C(=C\c1csc(C)n1)[C@@H]1C[C@@H]2O[C@]2(C)CCC[C@H](C)[C@H](O)[C@@H](C)C(=O)C(C)(C)[C@@H](O)CC(=O)N1 [Ixabepilone] the “relative growth in counter assay” value was -33.8%. With Cc1nnsc1C(=O)Nc1ccc(-n2nc(C(F)(F)F)cc2C(F)(F)F)cc1 the “relative growth in counter assay” value was 3.65%. Clc1ccccc1C(c1ccccc1)(c1ccccc1)n1ccnc1 was tested, and the “relative growth in counter assay” value was 5.96%. For C[C@@H]1CC(=O)c2c(ccc3c2C(=O)c2cccc(O)c2C3=O)C1 [ochromycinone], the “relative growth in counter assay” value was 6.7%.
